Bioassay records: PubChem BioAssay, National Center for Advancing Translational Sciences (NCATS)
This is a sample that favours compounds with a hit; in the whole collection about 10% have one here.
3T3 cytotox – Cytotoxic Profiling in NIH 3T3 Cell Line of Diverse Libraries Using Quantitative High-Throughput Screening | NIH 3T3 viability, CellTiter-Glo ATP luminescence, 48-72 h | Potency, µM (titrated, usually from 96.7 µM), actives largely listed as inhibitors | 4.3% of 94,000 active; also: nearly all actives have a fitted effect of over 55% in size
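Cytotoxicity was measured by CellTiter-Glo ATP luminescence after 48 or 72 h compound exposure at 37 °C. Mouse NIH 3T3 fibroblasts were seeded at 400 cells/well and dosed by 23 nL pin transfer.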
FLuc inh – Firefly luciferase inhibition profiling of diverse chemical library using quantitative high-throughput screening; Luciferin 4-monooxygenase (Photinus pyralis), P08659; purified P. pyralis luciferase, luminescence, biochemical; Potency, µM (series often up to 115 µM), hits mostly inhibitors; 2.5% of 76,000 active; AID 1347043, 2019; also: nearly all actives have a fitted effect of over 65% in size
Target sequence (P08659 whole entry, looked up): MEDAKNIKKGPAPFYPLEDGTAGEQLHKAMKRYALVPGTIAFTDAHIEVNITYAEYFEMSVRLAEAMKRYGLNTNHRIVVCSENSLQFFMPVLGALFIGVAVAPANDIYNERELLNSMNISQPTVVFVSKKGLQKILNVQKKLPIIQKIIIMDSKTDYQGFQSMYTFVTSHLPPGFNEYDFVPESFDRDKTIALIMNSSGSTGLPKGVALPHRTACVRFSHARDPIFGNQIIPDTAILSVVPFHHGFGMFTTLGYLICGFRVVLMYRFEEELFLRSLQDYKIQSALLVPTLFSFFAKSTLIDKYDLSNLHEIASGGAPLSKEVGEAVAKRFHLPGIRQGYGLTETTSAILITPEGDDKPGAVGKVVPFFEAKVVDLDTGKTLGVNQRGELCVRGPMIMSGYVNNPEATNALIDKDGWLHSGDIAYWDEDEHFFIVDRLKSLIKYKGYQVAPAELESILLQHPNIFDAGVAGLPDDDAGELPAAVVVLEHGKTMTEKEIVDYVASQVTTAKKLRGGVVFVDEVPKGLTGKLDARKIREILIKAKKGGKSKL
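Luminescence read by CCD imager after adding enzyme (10nM final) to wells holding compound, titrated in qHTS. Substrates 10uM each D-luciferin and ATP; buffer 50mM Tris acetate pH 7.5, 10mM Mg acetate, Tween-20, BSA.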
NPR1 antag – Natriuretic polypeptide receptor (hNpr1) antagonism - Primary qHTS. Atrial natriuretic peptide receptor 1 (Homo sapiens), P16066. 1.6% of 76,000 active. HEK293 hNpr1 GloSensor cGMP, ANP-stimulated luminescence. Potency, µM (top dose mostly 46.3 µM), hits mostly inhibitors; calls by dose curve; also: nearly all actives have a fitted effect of over 60% in size
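HEK293 cells stably expressing human Npr1 and cGMP GloSensor pGS-40F, loaded 2 h with 2% GloSensor reagent, given compound 30 min at room temperature. Luminescence read before and 20 min after 0.1 nM hNppA.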
GPT2 inhibitor – Primary qHTS assay for inhibitors of Glutamate pyruvate transaminase 2 (GPT2); 0.25% of 100,000 active; Recombinant GPT2, coupled pyruvate oxidase/HRP Amplex Red fluorescence; Alanine aminotransferase 2 (Homo sapiens), Q8TD30; Potency, µM (doses to about 57.7 µM), usual class: inhibitors; AID 1671188, 2021; also: nearly all actives have a fitted effect of over 60% in size
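Fluorescence of coupled pyruvate oxidase/HRP/Amplex Red system (50uM Amplex, 30 min, dark) reports pyruvate formed by GPT2. Enzyme reaction: 10ng/uL GPT2, 2mM L-alanine, 250uM a-KG, 30 min room temperature, pH 7.5; 50uM AOA control.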
HEK cytotox – Cytotoxic Profiling in HEK 293 Cell Line of Diverse Libraries Using Quantitative High-Throughput Screening; AID 1345083, 2018; Potency, µM (top dose mostly 115 µM), most hits filed as inhibitors; 6.6% of 94,000 active; HEK 293 viability, ATP luminescence (CellTiter-Glo), 48-72 h; also: nearly all actives have a fitted effect of over 60% in size
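Luminescence from cellular ATP, measured with CellTiter-Glo, indicates HEK 293 viability. Cells plated at 250 cells/well are treated with compound for 48 or 72 hr at 37 degree Celsius before reagent addition.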
Npr1 antag conf – Natriuretic polypeptide receptor (hNpr1) antagonism - Confirmation | shares compounds with NPR1 antag | HEK293 hNpr1 cGMP GloSensor luminescence, ANP-stimulated | 76% of 1,400 active | Potency, µM (titrated, usually from 57.6 µM), actives largely listed as inhibitors; calls by dose curve; also: nearly all actives have a fitted effect of over 70% in size
NPR2 antag – Natriuretic polypeptide receptor (hNpr2) antagonism - Subtype selectivity assay; shares compounds with NPR1 antag; HEK293 hNpr2 GloSensor cGMP luminescence, CNP-stimulated; Potency, µM (titrated, usually from 57.6 µM), most hits filed as inhibitors; 67% of 1,400 active; AID 1347046, 2019; calls by dose curve; also: nearly all actives have a fitted effect of over 70% in size
FLuc inh counter – Natriuretic polypeptide receptor (hNpr1) antagonism - Confirmation firefly luciferase (FLuc) inhibition counterscreen; purified FLuc enzyme, luminescence, Km substrate; Potency, µM (highest dose often 57.6 µM), most hits filed as inhibitors; 0.7% of 1,400 active; shares compounds with NPR1 antag
GloSensor ctrl – Natriuretic polypeptide receptor (hNpr1) antagonism - Counterscreen GloSensor control cell line. shares compounds with NPR1 antag. HEK293 GloSensor cGMP, SNP-stimulated, luminescence. Potency, µM (series often up to 57.6 µM), most hits filed as inhibitors. 69% of 1,400 active; calls by dose curve; also: nearly all actives have a fitted effect of over 70% in size
Each line names hits and unclear results; the compound was inactive in the other large screens (follow-up assays come after a bar, where shown). Unless noted, calls follow the shape of the dose curve; as a rule, active = well fitted curve in the direction sought with a large enough effect; inconclusive = small, poorly fitted or top-dose-only effect, or another doubt; inactive = no such curve, though single readings can be large; an effect the other way counts as inactive or inconclusive.

O=C(c1csc(N2CCN(c3ccccc3)CC2)n1)N1CCN(c2ccccn2)CC1	NPR1 antag 13µM, GPT2 inhibitor inconclusive | Npr1 antag conf 27µM | NPR2 antag 24µM | FLuc inh counter inactive | GloSensor ctrl 24µM
CCn1nccc1C(=O)N1CCC2(CC1)N(C)C(=O)CS2(=O)=O	none
O=C(c1cc(-c2cnccc2Cl)c2cccn2n1)N1CCN(c2ncccn2)CC1	HEK cytotox inconclusive (no result: FLuc inh, NPR1 antag)
CCOCCCNC(=O)NCC1Cn2cccc2CN1Cc1ccccc1 (centres undefined)	none
COc1ccc(CCC(=O)N2CCC(Cc3nc(-c4ccc(OC)cc4)no3)CC2)cc1	3T3 cytotox inconclusive, NPR1 antag 11µM, HEK cytotox inconclusive | Npr1 antag conf 17µM | NPR2 antag 17µM | FLuc inh counter inactive | GloSensor ctrl 12µM
O=C(OCc1ccccc1)N1CCC2(CC1)C(=O)NN=C2c1cccnc1	3T3 cytotox inconclusive, NPR1 antag inconclusive, HEK cytotox inconclusive | Npr1 antag conf 19µM | NPR2 antag 22µM | FLuc inh counter inactive | GloSensor ctrl 17µM
COc1ccc(S(=O)(=O)N2CCC(Cc3nncn3-c3ccccc3)CC2)cc1	none
COc1cc2cc(CN3CCC(N(C)C)C3)c(-c3cccc(Cl)c3)nc2cc1OC (centres undefined)	3T3 cytotox inconclusive, FLuc inh inconclusive, HEK cytotox inconclusive
COc1cccc(N2CCN(C(=O)c3cc4n(n3)CC(c3ccc(Cl)cc3)OC4)CC2)c1 (centres undefined)	3T3 cytotox inconclusive, NPR1 antag 16µM, HEK cytotox inconclusive | Npr1 antag conf 27µM | NPR2 antag inconclusive | FLuc inh counter inactive | GloSensor ctrl inconclusive
Cc1csc(C(C)N(C)C(=O)c2ccc(CCC(C)(C)O)cc2)n1 (centres undefined)	none
Cc1nc(CN2Cc3nc(-c4ccc5c(c4)OCO5)ccc3OCC2=O)cs1	3T3 cytotox inconclusive, HEK cytotox inconclusive
COc1ccc(C)cc1Nc1nc(-c2ccc(OC)c(OC)c2)no1	3T3 cytotox inconclusive, FLuc inh inconclusive, HEK cytotox inconclusive
COCCN1C[C@H]2CN(Cc3cccc(OC)c3)CCN2C1=O	none
COc1cccc(-c2noc(COC(=O)C3=CN(Cc4ccccc4)S(=O)(=O)N=C3C)n2)c1	FLuc inh inconclusive, HEK cytotox inconclusive
O=C(N1CC(Oc2ccccc2-c2nc(C3CC3)no2)C1)C1(c2ccccc2)CC1	3T3 cytotox inconclusive, HEK cytotox inconclusive
NC(=O)Cc1c[nH]c2ncc(-c3ccc(Oc4ccccc4)cc3)cc12	3T3 cytotox 22µM, NPR1 antag 7.9µM, HEK cytotox 35µM | Npr1 antag conf 7.9µM | NPR2 antag 11µM | FLuc inh counter inactive | GloSensor ctrl 7.9µM
O=C1c2cc(N3CCOCC3)nc(-c3ccc(CO)cc3)c2CN1Cc1ccccc1	3T3 cytotox inconclusive
CCOc1ccc(NC(=O)c2ccc3c(c2)N(C)C2CCCCCN2C3=O)cc1 (centres undefined)	3T3 cytotox inconclusive, FLuc inh inconclusive, HEK cytotox inconclusive
COc1ccc(CN2Cc3[nH]cnc3C[C@H]2c2nc(-c3ccncc3)no2)cc1	3T3 cytotox inconclusive, HEK cytotox inconclusive
Clc1ccc(C2CN(c3cc(C4CC4)ncn3)CCO2)cc1 (centres undefined)	3T3 cytotox inconclusive, NPR1 antag 11µM, HEK cytotox 25µM | Npr1 antag conf 19µM | NPR2 antag 22µM | FLuc inh counter inactive | GloSensor ctrl 17µM
CC(=O)c1cccc(NC(=O)O[C@@H]2CO[C@H]3[C@@H]2OC[C@@H]3NC(=S)Nc2cccc3ccccc23)c1	3T3 cytotox inconclusive, NPR1 antag 8.9µM, GPT2 inhibitor inconclusive, HEK cytotox inconclusive | Npr1 antag conf 12µM | NPR2 antag 17µM | FLuc inh counter inactive | GloSensor ctrl 14µM
CCC(C)NC(=O)C(NC(=O)c1ccccc1C)C1CCN(C(=O)c2ccc(Cl)cc2)CC1 (centres undefined)	none
COc1ccc(OCC2(C)COc3ccc(C(=O)Nc4ccc(OC)nc4)cc3N2)cc1 (centres undefined)	3T3 cytotox inconclusive, NPR1 antag 35µM, HEK cytotox 56µM | Npr1 antag conf 35µM | NPR2 antag 40µM | FLuc inh counter inactive | GloSensor ctrl 35µM
O=C(c1n[nH]c2c1CCCC2)N1CCC2(CC1)NC(=O)N(c1ccccc1)N2	3T3 cytotox inconclusive, FLuc inh inconclusive, GPT2 inhibitor inconclusive, HEK cytotox inconclusive
COc1cc(OC)cc(C(=O)NC2CCN(c3cc(-c4cccs4)[nH]n3)C2)c1 (centres undefined)	3T3 cytotox inconclusive, GPT2 inhibitor inconclusive, HEK cytotox inconclusive
O=C(c1csc(N2CCN(c3ccccc3)CC2)n1)N1CCCCCC1	3T3 cytotox inconclusive, NPR1 antag 10µM, HEK cytotox inconclusive | Npr1 antag conf 22µM | NPR2 antag 22µM | FLuc inh counter inactive | GloSensor ctrl 19µM
CNC(=O)c1nn(C)c2nc(-c3ccccc3OC)ccc12	none (no result: FLuc inh, NPR1 antag)
COC1CCN(C(=O)C(C)(C)Oc2nn(CCOc3ccccc3)c3ccccc23)CC1	3T3 cytotox inconclusive, NPR1 antag inconclusive, HEK cytotox 89.1µM | Npr1 antag conf inconclusive | NPR2 antag 25µM | FLuc inh counter inactive | GloSensor ctrl inactive
CCn1cc(CNC(=O)c2ccc(OC3CCN(S(=O)(=O)N(C)C)CC3)cc2)cn1	NPR1 antag 12.6µM, HEK cytotox inconclusive | Npr1 antag conf 19.3µM | NPR2 antag 19.3µM | FLuc inh counter inactive | GloSensor ctrl 10.9µM
